Bioassay records: PubChem, several laboratories
GDH-TPI inh: GDH-TPI coupled enzyme inhibition counter-screen. GDH-TPI coupled enzyme counterscreen, NADH absorbance. inhibition, % at 4.8 µM. 360,000 tested, 1.2% active. AID 588335
CCHFV vOTU inh: blocks the CCHF virus ovarian tumor domain protease | CCHFV vOTU protease, Pep-AMC fluorescence | inhibition, % at 11.5 µM | 370,000 tested, 0.55% active
FBA Mtb inh: inhibitors of M. tuberculosis fructose-bisphosphate aldolase; P9WQA3; purified M. tuberculosis FBA, fluorescence read-out; inhibition, % at 1 µM; 360,000 tested, 2.3% active; AID 588726; in the data active means inhibition above about 27%
Target sequence (P9WQA3 whole entry, looked up): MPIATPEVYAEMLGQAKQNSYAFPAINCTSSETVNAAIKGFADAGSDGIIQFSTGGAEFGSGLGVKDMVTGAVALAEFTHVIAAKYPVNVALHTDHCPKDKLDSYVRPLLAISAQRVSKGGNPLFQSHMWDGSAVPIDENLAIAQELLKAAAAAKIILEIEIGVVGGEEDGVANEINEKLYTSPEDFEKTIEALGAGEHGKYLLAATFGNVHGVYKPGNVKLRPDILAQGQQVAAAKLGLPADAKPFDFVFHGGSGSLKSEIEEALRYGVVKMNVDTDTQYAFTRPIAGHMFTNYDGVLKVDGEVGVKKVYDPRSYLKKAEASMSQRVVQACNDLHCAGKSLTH
RecA splice inh: inhibitors of M. tuberculosis RecA intein splicing | P9WHJ3 | cell-free RecA intein splicing, fluorescence | inhibition, % (test concentration not listed) | 290,000 tested, 0.75% active | AID 2221; in the data active means inhibition above about 30%
Numbers stand for hits. A selection: hits, their analogues and other compounds. The true share with any hit is near 4.2%. Unless noted, no stated cut-off is given here; in the data, active means inhibition above about 30%; inactive means the rest.

What do the screens show for `COc1ccccc1-n1cnc2sc(C)c(C)c2c1=O`?
GDH-TPI inh: inactive; CCHFV vOTU inh: inactive; FBA Mtb inh: inactive; RecA splice inh: inactive

Results for CSCC[C@H](NC(=O)Cc1c(C)c2cc3c(C)c(C)oc3cc2oc1=O)C(=O)N[C@@H](C(=O)O)c1ccccc1 ?
GDH-TPI inh: inactive; CCHFV vOTU inh: inactive; FBA Mtb inh: inactive

Results for Cc1cc(C)n2nc(C(=O)OCC(=O)Nc3ccc(C)c(S(=O)(=O)N4CCOCC4)c3)nc2n1 ?
GDH-TPI inh: inactive; CCHFV vOTU inh: inactive; FBA Mtb inh: inactive

How did COc1ccc(OC)c(/C=N\Nc2nccs2)c1 do in these assays?
GDH-TPI inh: inactive; CCHFV vOTU inh: inactive; FBA Mtb inh: inactive; RecA splice inh: inactive

How did CC(=O)c1ccc(NS(=O)(=O)c2ccc(N/C=C/C(=O)c3ccc(F)cc3)cc2)cc1 do in these assays?
GDH-TPI inh: 60.8; CCHFV vOTU inh: inactive; FBA Mtb inh: inactive; RecA splice inh: inactive

How did O=C1NC(=S)N/C1=C/c1cccnc1 do in these assays?
GDH-TPI inh: 45.0; CCHFV vOTU inh: inactive; FBA Mtb inh: inactive; RecA splice inh: inactive

How did CCN(CC)c1ccc2c(Cl)c(Br)c(=O)oc2c1 do in these assays?
GDH-TPI inh: inactive; FBA Mtb inh: inactive; RecA splice inh: inactive

Results for COc1ccc(/C=C/C(=O)Nc2ccc3c(c2)CCC3)cc1OC ?
GDH-TPI inh: inactive; CCHFV vOTU inh: inactive; FBA Mtb inh: inactive; RecA splice inh: inactive

Results for O=C(NC1CCCC1)c1cc(=O)[nH]c2ccccc12 ?
GDH-TPI inh: 43; CCHFV vOTU inh: inactive; FBA Mtb inh: inactive; RecA splice inh: inactive

How did Cn1c(=O)c(-c2ccccc2N)nc2ccccc21 do in these assays?
GDH-TPI inh: inactive; CCHFV vOTU inh: inactive; FBA Mtb inh: inactive; RecA splice inh: inactive

What do the screens show for `C/C(=N\Nc1nccnc1Cl)c1ccc(Cl)c(Cl)c1`?
GDH-TPI inh: 41; CCHFV vOTU inh: inactive; FBA Mtb inh: inactive; RecA splice inh: inactive

What do the screens show for `Clc1ccc(Sc2ccc(/C=N/n3cnnc3)o2)cc1`?
GDH-TPI inh: inactive; CCHFV vOTU inh: inactive; FBA Mtb inh: inactive; RecA splice inh: inactive

How did O=C(N/N=C/c1ccc2c(c1)OCO2)c1ccccn1 do in these assays?
GDH-TPI inh: 41.2; CCHFV vOTU inh: inactive; FBA Mtb inh: inactive; RecA splice inh: inactive

What do the screens show for `Cc1[nH]c2ccccc2c1/C=N/NC(=S)NCc1ccccc1`?
GDH-TPI inh: inactive; CCHFV vOTU inh: inactive; FBA Mtb inh: inactive; RecA splice inh: inactive

How did O=C(O)CC/C(=C/c1cccc(NC(=O)c2ccccc2Cl)c1)c1nc2ccccc2s1 do in these assays?
GDH-TPI inh: 37; CCHFV vOTU inh: inactive; FBA Mtb inh: inactive

What do the screens show for `N#CC1(NC(=O)COC(=O)c2nccnc2N)CCCCC1`?
GDH-TPI inh: inactive; CCHFV vOTU inh: inactive; FBA Mtb inh: 164.8; RecA splice inh: inactive

How did COC(=O)c1ccc(Nc2cc(C)nc3ccccc23)cc1 do in these assays?
GDH-TPI inh: 42.1; CCHFV vOTU inh: inactive; FBA Mtb inh: inactive; RecA splice inh: inactive

Results for CCC1CCCCN1CCCNC(=O)CSc1nc2nc(C)c(Cc3ccc(C)cc3)c(C)n2n1 (centres undefined) ?
GDH-TPI inh: inactive; CCHFV vOTU inh: inactive; FBA Mtb inh: inactive; RecA splice inh: inactive

How did COc1cc(/C=C2\C(=N)N3N=C(S(=O)(=O)CC(C)C)SC3=NC2=O)ccc1OC(=O)c1ccco1 do in these assays?
RecA splice inh: 32

How did COc1ccc([C@H]2C[C@@H](n3cc(-c4ccc(F)cc4)nn3)[C@H](O)CN2CC2CCCCC2)cc1 do in these assays?
GDH-TPI inh: inactive; CCHFV vOTU inh: inactive; FBA Mtb inh: inactive

Results for Cc1ccc(S(=O)(=O)N2CCN(C(=O)CN3C(=O)CNC3=O)CC2)cc1 ?
GDH-TPI inh: inactive; CCHFV vOTU inh: inactive; FBA Mtb inh: inactive

Results for COC(=O)C1=C(SC)N(c2ccc(OC)cc2)C(c2ccccc2)CC1=O (centres undefined) ?
GDH-TPI inh: 33.3; CCHFV vOTU inh: inactive; FBA Mtb inh: inactive; RecA splice inh: inactive

How did Cc1cc(=O)oc2cc(OCC(=O)NCCCn3ccnc3)ccc12 do in these assays?
GDH-TPI inh: inactive; CCHFV vOTU inh: inactive; FBA Mtb inh: inactive; RecA splice inh: inactive

How did C=CCC[C@@H](Cc1ccc(F)cc1)C(=O)OC[C@H](Cc1c[nH]c2ccccc12)NC(=O)[C@@H](CC=C)CC(=O)N[C@@H](CO)Cc1ccccc1 do in these assays?
GDH-TPI inh: inactive; CCHFV vOTU inh: inactive; FBA Mtb inh: inactive

Results for CCS(=O)(=O)N1Cc2ccccc2CC1C(=O)OCC(=O)Nc1ccc(C)cc1 (centres undefined) ?
GDH-TPI inh: 117.0; CCHFV vOTU inh: inactive; FBA Mtb inh: inactive; RecA splice inh: inactive

How did COc1ccc(/C=N/NC(=O)c2c(C)nc3ccc(Br)cn23)cc1OC do in these assays?
GDH-TPI inh: 46; CCHFV vOTU inh: inactive; FBA Mtb inh: inactive; RecA splice inh: inactive

Results for CC(C)CS(=O)(=O)C1=NSC2=NC(=O)/C(=C\c3ccc(OC(=O)c4ccco4)cc3)C(=N)N21 ?
GDH-TPI inh: inactive; CCHFV vOTU inh: inactive; FBA Mtb inh: inactive; RecA splice inh: 41

What do the screens show for `CC(=O)Oc1ccc(C(=O)Nc2cccc(C(=O)c3cccc(NC(=O)c4ccc(OC(C)=O)cc4)c3)c2)cc1`?
GDH-TPI inh: inactive; CCHFV vOTU inh: inactive; FBA Mtb inh: inactive; RecA splice inh: inactive

What do the screens show for `O=C(N/N=C/C=C\c1ccco1)c1ccccn1`?
GDH-TPI inh: 35; CCHFV vOTU inh: inactive; FBA Mtb inh: inactive; RecA splice inh: inactive

What do the screens show for `C[C@H]1CN([C@@H](C)CO)S(=O)(=O)c2ccc(Br)cc2O[C@H]1CN(C)C(=O)c1cccnc1`?
GDH-TPI inh: inactive; CCHFV vOTU inh: inactive; FBA Mtb inh: inactive

What do the screens show for `N=c1c(C(=O)NCCN2CCOCC2)cc2c(=O)n3ccccc3nc2n1CCc1ccccc1`?
GDH-TPI inh: inactive; CCHFV vOTU inh: inactive; FBA Mtb inh: 173; RecA splice inh: inactive

What do the screens show for `N=c1c(S(=O)(=O)c2ccc(Br)cc2)cc2c(=O)n3ccccc3nc2n1CCN1CCOCC1`?
GDH-TPI inh: inactive; CCHFV vOTU inh: inactive; FBA Mtb inh: active

What do the screens show for `CCOc1ccccc1N1C(=O)NC(=O)/C(=C/c2ccc3c4c(cccc24)CC3)C1=O`?
GDH-TPI inh: inactive; CCHFV vOTU inh: inactive; FBA Mtb inh: 38; RecA splice inh: inactive

What do the screens show for `COc1ccc(-c2cc(C#N)nc(Cl)n2)cc1`?
GDH-TPI inh: inactive; CCHFV vOTU inh: inactive; FBA Mtb inh: inactive; RecA splice inh: 40

How did COC1=C(Br)C(=O)c2ncccc2C1=O do in these assays?
GDH-TPI inh: inactive; CCHFV vOTU inh: 100.7; FBA Mtb inh: inactive

How did Cc1c(NS(=O)(=O)c2cc(C(=O)NCC3CCCO3)cc(Cl)c2Cl)c(=O)n(-c2ccccc2)n1C (centres undefined) do in these assays?
GDH-TPI inh: inactive; CCHFV vOTU inh: inactive; FBA Mtb inh: inactive; RecA splice inh: inactive

What do the screens show for `Cc1c(C)c2ccc(OCC(=O)N3CCC(C(=O)O)(c4ccccc4)CC3)cc2oc1=O`?
GDH-TPI inh: inactive; CCHFV vOTU inh: inactive; FBA Mtb inh: 140

What do the screens show for `CCOC(=O)C1=C(COC(=O)/C=C/c2cccc(OC)c2)NC(=O)NC1C` (centres undefined)?
GDH-TPI inh: inactive; CCHFV vOTU inh: inactive; FBA Mtb inh: inactive; RecA splice inh: inactive

How did CC1(N=Cc2cc(Cl)ccc2O)COP(=O)(Nc2ccccc2)OC1 (centres undefined) do in these assays?
GDH-TPI inh: inactive; CCHFV vOTU inh: inactive; FBA Mtb inh: inactive

How did CC(/C=C/c1ccc2c(c1)OCO2)=N/NC(=O)c1ccncc1 do in these assays?
GDH-TPI inh: 48; CCHFV vOTU inh: inactive; FBA Mtb inh: inactive; RecA splice inh: inactive

Results for O=c1ccc2ccc(O)cc2o1 ?
GDH-TPI inh: inactive; CCHFV vOTU inh: inactive; FBA Mtb inh: active
